Hit rate of the full screen: of about 400,000 compounds, about 13,000 (3.2%) were called active. About 18% were inconclusive and are not listed. The sample holds actives, similar compounds and a random draw of the others, so the mix is not that of the screen. Values without a mark were called inactive. The call rests on the fitted dose curve; in most records, active means well fitted cell-killing curve with a large enough effect; inconclusive means small, poorly fitted or top-dose-only effect, or effect the other way; inactive means flat fitted curve, though single readings scatter.
Assay: qHTS assay for MDR1-selective chemotherapeutics: Primary screen using the drug-selected MDR subline cells KB-V1; further: nearly all actives have a fitted effect of over 60% in size
Settings: KB-V1 MDR cells viability, CellTiter-Glo, 72 h; series mostly up to 46.1 µM; activity change, negative = cytotoxicity: at the top concentration
Summary of the method: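 Cytotoxicity toward P-gp-expressing KB-V1 cells was determined as loss of CellTiter-Glo luminescence after 72 h at 37 degrees C. Compounds were tested in quantitative HTS format across a concentration range, with curves fitted to normalized data.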
On the % scale 0 is the no-effect control and ±100 the full control effect; potency means the concentration at half of the fitted maximal effect.

SMILES | activity change, negative = cytotoxicity | Potency
COc1ccc(S(=O)(=O)NC(=O)C2(C)CCN2C(=O)c2ccccc2CCc2ccccc2)cc1 (stereo unspecified) | -9.62% | –
Cc1cc([N+](=O)[O-])ccc1NC(=O)C1CCCO1 (stereo unspecified) | -0.842% | –
COc1ccccc1-n1c(SCC(=O)Nc2ccc(Cl)cc2)nc(O)c(Cc2ccccc2)c1=O | 6.89% | –
CCCC(=O)Nc1ccc(Cl)c(NC(=O)c2ccc(Br)o2)c1 | – | 20.6 µM (active)
COc1ccccc1CNC(=O)CCn1c(=O)sc2ccccc21 | -7.38% | –
CC1=NN(C(=O)Cc2ccc(C)cc2)C(O)(c2cccnc2)C1 (stereo unspecified) | 0.391% | –
COc1ccc(OCC(=O)Nc2cc(C)c(Cl)cc2OC)c([N+](=O)[O-])c1 | 0% | –
O=C(CNCc1cccs1)Nc1cc(S(=O)(=O)N2CCCC2)ccc1Cl | – | inactive
Cc1cc(C)n2ncc(C(=O)N3CCCC3)c2n1 | -7.32% | –
O=C(Nc1ccn(Cc2ccccc2)n1)c1cccc(F)c1 | 0% | –
O[C@H]1CN(Cc2cccs2)[C@@H](c2ccc(Cl)cc2)C[C@@H]1n1cc(C2CC2)nn1 | -10.1% | –
CC1(C)OC(=O)C2=C(CC(c3ccccc3)OC2CCc2ccccc2)O1 (stereo unspecified) | -13.9% | –
CC(=O)c1ccc(N2CCN(C(=O)c3ccc(Cl)c(S(=O)(=O)NC4CC4)c3)CC2)c(F)c1 | 6.94% | –
CCOC(=O)[C@]12CCCC=C1N(Cc1cccc3ccccc13)C(=O)[C@H](CC(=O)NCC13CC4CC(CC(C4)C1)C3)C2 | -24.8% | –
CC1(C(=O)Nc2cccc3c2CCCC3)CCN1C(=O)C1(c2ccccc2)CC1 (stereo unspecified) | -0.882% | –
CCOC(=O)C1CCN(Cc2ccc(-c3ccccc3)cc2)CC1 | 5.14% | –
CC(C)(C)c1ccc(C(=O)C[n+]2cccc3cc(Cl)ccc32)cc1 | 14.4% | –
CCOC(=O)C1C(=O)NC(N2CCN(c3ccccc3)CC2)=NC1c1ccco1 (stereo unspecified) | 6.85% | –
O=C(O)C1CCCN1c1nc(Cl)ccc1[N+](=O)[O-] (stereo unspecified) | 21.7% | –
COc1ccc(C(=O)NC2CC2)cc1OC1CCN(C/C=C/c2ccccc2)CC1 | – | 16.4 µM (active)
CC1CCN(C(=O)c2ccc(S(=O)(=O)Cc3cc(F)ccc3F)c([N+](=O)[O-])c2)CC1 | – | 14.6 µM (active)
CN(c1cccc(NC(=O)Nc2ccc(Cl)cc2)c1)S(C)(=O)=O | -4.54% | –

SMILES | activity change, negative = cytotoxicity | Potency
COc1cccc(NC(=O)CN(C)C(=O)Cc2ccc(Cl)cc2Cl)c1 | -6.54% | –
Cc1ccc(SCC(=O)Nc2ccc3c(c2)OCCO3)cc1 | -14.8% | –
COc1ccc(C2=NN(C(=O)CSc3nnnn3C)C(c3ccco3)C2)cc1 (stereo unspecified) | 56% | –
CCNS(=O)(=O)c1ccc(CCC(=O)N2CCN(c3ccc(OC)cc3)CC2)cc1 | -7.91% | –
COc1ccc(CCNC(=O)/C(C#N)=C2\N=C(NC(=O)c3cccs3)c3ccccc32)cc1 | – | 10.3 µM (active)
COC(=O)[C@@]12C[C@@H](CC(=O)NCCCCc3ccccc3)C(=O)N(CCc3ccc(OC)c(OC)c3)C1=CCC(C)(C)C2 | – | 16.4 µM (active)
Cc1ccc(CNC(=O)c2c(-c3ccccc3)noc2C)cc1 | 6.43% | –
CCOC(=O)C1(CCOC)CCN(Cc2ccc(C(=O)OC)cc2)CC1 | 3.28% | –
CCN(c1ccccc1)S(=O)(=O)c1ccc(N)cc1 | 1.93% | –
O=C(CN1CCCCCC1)Nc1ccc(S(=O)(=O)N2CCCCC2)cc1 | -21.5% | –
CCOc1cccc2c1N[C@@H](c1ccc(C(=O)O)cc1)[C@H]1CC=C[C@@H]21 | 17.3% | –
CC(=O)N1Cc2cc(C(=O)NCc3cccc(F)c3)nc(-c3cccc(C4=CCCCC4)c3)c2[C@H]1CCO | -10.4% | –
O=C1OCC2=C1C(c1ccc(Cl)cc1)c1cc3c(cc1O2)OCO3 (stereo unspecified) | – | 23.1 µM (active)
COC(=O)Nc1nc2ccc(Sc3ccccc3)cc2[nH]1 | – | 1.16 µM (active)
Cc1[nH]c2ccccc2c1C(=O)C(C)Sc1nnc(C2CC2)o1 (stereo unspecified) | – | 7.31 µM (active)
CC1CC(=O)Nc2ccccc2N1C(=O)COc1ccc2cc(Br)ccc2c1 (stereo unspecified) | – | 16.4 µM (active)
CCc1nc2ccc(C(=O)N(C)CCN(C)C)cn2c1N(CC)CCOC | -5.15% | –
Cc1cc(C(=O)CSc2nc(N)cc(=O)[nH]2)c(C)n1-c1cccc(F)c1 | – | 3.66 µM (active)
COc1ccc(Br)cc1CN1CCN(C(=O)c2cccc(OC)c2OC)CC1 | -7.38% | –
COC(=O)C[C@H]1C=C[C@@H](NS(=O)(=O)c2ccc(C)cc2)[C@@H](CO)O1 | 6.54% | –
CCN1CCN(c2ccc([N+](=O)[O-])cc2C(=O)c2ccc(Cl)cc2)CC1 | – | 23.1 µM (active)
COc1ccc([N+](=O)[O-])cc1NC(=O)C(C)OC(=O)C1c2ccccc2Oc2ccccc21 (stereo unspecified) | – | 9.2 µM (active)

SMILES | activity change, negative = cytotoxicity | Potency
O=C(Cc1ccccc1)N/N=C/c1ccc(Cl)cc1Cl | – | 23.1 µM (active)
CC(C)C[C@@H]1Cc2[nH][nH]c(=O)c2[C@H](CCc2ccccc2)O1 | -23.4% | –
Cc1noc(C)c1S(=O)(=O)Nc1cc(C(F)(F)F)ccc1N1CCOCC1 | -15.2% | –
CCCCS(=O)(=O)c1oc(-c2cccs2)nc1S(=O)(=O)c1ccccc1 | -0.671% | –
COc1cccc(NC(=O)CSc2cc(=O)n(C)c3ccc(Cl)cc23)c1 | -14.4% | –
COc1ccc(Cl)cc1NC(=O)CSc1nc2ccccc2c2nc(-c3ccccc3)nn12 | 2.49% | –
CCN(CC)C(=O)CSc1nnc(-c2cccc(OC)c2)o1 | – | 11.6 µM (active)
COc1cccc(CNC(=O)CSc2c3c(nc4cc(Cl)ccc24)CCCC3)c1 | -15.6% | –
C=CCn1nc(C(=O)OCC)cc1-c1sc(NC(=O)c2ccccc2)nc1C | -21.4% | –
CC1CCN(C(=O)CSc2nnc(-c3ccco3)n2N)CC1 | 0% | –
Cc1cccc(N2CCN(S(=O)(=O)c3ccc4[nH]c5c(c4c3)CCCCC5)CC2)c1C | -22.5% | –
Cc1cc(NC(=O)CSc2nnnn2-c2ccc(F)cc2)no1 | 16.9% | –
O=C(Nc1ccc(-c2nc3ccccc3[nH]2)cc1)c1ccncc1 | 21.2% | –
Cc1ccc(CC2CC(=O)N(c3nc(C)cc(C)n3)C2=O)cc1 (stereo unspecified) | -11.3% | –
CCCCNC(=O)OC1CC2CC1[C@H]1CCCCN1C2=O (stereo partly specified) | -12.4% | –
NC(=O)C1(N2CCCC2)CCN(Cc2ccccc2)CC1 | -12.1% | –
COc1cccc(C(=O)OCC(=O)c2[nH]c(C)c(C(C)=O)c2C)c1 | -9.26% | –
C[C@@H]1CN([C@@H](C)CO)S(=O)(=O)c2ccc(-c3ccc(C(=O)N(C)C)cc3)cc2O[C@@H]1CN(C)Cc1ccccc1C(=O)O | 15.8% | –
CN1c2ccc(C=O)c3c(C=O)ccc(c23)N(C)C1(C)C | – | 18.4 µM (active)
CC(C)(C)OC(=O)N1CCC(c2c(C(=O)Nc3ccc4c(c3)OCO4)cnn2-c2ccccc2)CC1 | -13.9% | –
COc1ccc(Br)cc1CN(C)CC(=O)Nc1cc(Cl)cc(Cl)c1 | – | 7.31 µM (active)
CC1(C(=O)NS(=O)(=O)c2ccc(C#N)cc2)CCN1C(=O)CC1CCCC1 (stereo unspecified) | 1.86% | –

Source: PubChem BioAssay AID1347076 (National Center for Advancing Translational Sciences (NCATS), 2019)
